Assay [1] addresses Progesterone receptor (Homo sapiens) (UniProt P06401). Briefly: qHTS assay to identify small molecule agonists of the progesterone receptor (PR) signaling pathway (AID 1346784; calls by dose curve; further: nearly all actives have a fitted effect of over 30% in size). An outline of the steps: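 The screen uses PR-UAS-bla HEK 293T cells in charcoal-stripped serum (2%). Compounds are applied for 16 hr at 37C after a 6 hr pre-incubation, and reporter activity is detected with a FRET beta-lactamase substrate after 2 hr at room temperature.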

For assay [2] the target is unchanged. In words: qHTS assay to identify small molecule antagonists of the progesterone receptor (PR) signaling pathway (AID 1346795; active means well fitted inhibition curve with a large enough effect in the signal ratio in the repeat runs, not every such curve was filed as active; the % refers to the signal ratio; further: potency means the concentration at half of the fitted maximal effect). Put shortly: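 After 6 hr plating at 37C in 2% stripped-serum medium, PR-UAS-bla HEK293T cells got compounds, then 1 nM R5020. Sixteen hours later, LiveBLAzer substrate was applied for 2 hr at room temperature and fluorescence was recorded.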

A short description of assay [3]: qHTS assay to identify small molecule antagonists of the progesterone receptor (PR) signaling pathway - cell viability counter screen (AID 1346798). Further: nearly all actives have a fitted effect of over 50% in size. Further: potency means the concentration at half of the fitted maximal effect. Put shortly:
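Viability was determined by ATP-based luminescence (CellTiter-Glo) in PR-UAS-bla HEK293T cells cultured in 2% charcoal-stripped serum and incubated 16 hr with compounds under R5020 stimulation.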

Assay [4] in a line: qHTS assay to identify small molecule agonists of the progesterone receptor (PR) signaling pathway - cell viability counter screen (AID 1346799; calls by dose curve; further: nearly all actives have a fitted effect of over 45% in size; further: potency means the concentration at half of the fitted maximal effect). Put shortly:
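Viability was scored by ATP luminescence (CellTiter-Glo, 30 min, room temperature) in the same wells used for the reporter readout, after 16 hr compound exposure of PR-UAS-bla HEK293T cells.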

Assay [5] can be described thus: qHTS assay to identify small molecule antagonists of the TGF-beta/Smad signaling pathway - cell viability counter screen (AID 1346824). Further: nearly all actives have a fitted effect of over 50% in size. Put shortly:
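SBE-bla HEK 293T cells were plated overnight at 37 C, then given compounds in DMSO plus TGF-beta1 (added as 0.25 ng/mL solution) for 5 hr. After the bla read, CellTiter-Glo was added to the same wells and luminescence read after 30 min at room temperature.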

Assay [6] can be described thus: qHTS assay to identify small molecule agonists of the TGF-beta/Smad signaling pathway - cell viability counter screen (AID 1346829). Further: top concentration of the series differs between compounds; nearly all actives have a fitted effect of over 45% in size. Put shortly: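 Here the cytotoxicity of library compounds is measured in SBE-bla HEK 293T cells treated for 5 hr, using CellTiter-Glo added to wells already read for the beta-lactamase reporter.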
A short description of assay [7]: qHTS assay to identify small molecule agonists of the TGF-beta/Smad signaling pathway (AID 1346859; active means well fitted activation curve with a large enough effect in the signal ratio in the repeat runs, not every such curve was filed as active; the % refers to the signal ratio; further: series mostly up to about 77 µM). Put shortly:
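Dual-wavelength fluorescence (460/530 nm emission) quantified beta-lactamase expression under the Smad binding element in HEK 293T cells following 5 hr compound treatment at 37 C.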

The target of assay [8] is Thyrotropin-releasing hormone receptor (Homo sapiens) (UniProt P34981). In words: qHTS assay to identify small molecule antagonists of the thyrotropin-releasing hormone receptor (TRHR) signaling pathway (AID 1346877; active means well fitted inhibition curve with a large enough effect in the repeat runs, not every such curve was filed as active; further: series mostly up to about 51 µM). Put shortly: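 HEK293/TRHR cells, 18 h, 37 °C; Ca2+ dye 2 h; cpd 5 min RT; TRH 1 nM final; fluorescence read 3 min, 1 s intervals; 15 concs, triplicate.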
Thyrotropin-releasing hormone receptor (Homo sapiens), sequence (P34981 whole entry, looked up): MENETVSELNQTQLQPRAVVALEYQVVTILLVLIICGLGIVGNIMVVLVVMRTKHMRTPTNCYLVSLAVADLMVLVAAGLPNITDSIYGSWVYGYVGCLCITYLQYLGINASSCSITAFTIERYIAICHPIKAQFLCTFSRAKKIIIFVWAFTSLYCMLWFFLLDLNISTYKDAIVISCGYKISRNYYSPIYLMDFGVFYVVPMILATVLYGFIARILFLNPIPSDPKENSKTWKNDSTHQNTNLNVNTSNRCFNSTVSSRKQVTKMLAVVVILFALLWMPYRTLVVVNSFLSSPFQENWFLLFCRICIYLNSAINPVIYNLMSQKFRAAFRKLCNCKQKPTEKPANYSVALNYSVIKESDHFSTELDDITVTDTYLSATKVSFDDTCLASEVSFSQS

Assay [9] shares this target. In words: qHTS assay to identify small molecule agonists of the thyrotropin-releasing hormone receptor (TRHR) signaling pathway (AID 1346891; calls by dose curve;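 further: HEK293 cells expressing TRHR with calcium dye readout; series mostly up to about 58 µM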). An outline of the steps:
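Kinetic fluorescence (3 min, 1 s intervals) reported intracellular calcium after compound transfer onto TRHR-Hek293 cells pre-loaded with dye for 2 h at 37 °C.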

This is an account of results in PubChem BioAssay (Tox21).

Values joined by “and” are separate entries in the source; they are usually repeats but may differ in a detail not shown here. Identical values can stand only once. Results filed as inconclusive are left out. More than one record can exist for a structure, and the calls need not agree. Active and inactive are the calls of the source. Unless noted, the call rests on the fitted dose curve; in most records, active means well fitted curve in the direction sought with a large enough effect in the repeat runs; inconclusive means weak or mixed curves; inactive means no such curve, though single readings can be large; an effect the other way counts as inactive or inconclusive.

Progesterone receptor (Homo sapiens), sequence (P06401 whole entry, looked up): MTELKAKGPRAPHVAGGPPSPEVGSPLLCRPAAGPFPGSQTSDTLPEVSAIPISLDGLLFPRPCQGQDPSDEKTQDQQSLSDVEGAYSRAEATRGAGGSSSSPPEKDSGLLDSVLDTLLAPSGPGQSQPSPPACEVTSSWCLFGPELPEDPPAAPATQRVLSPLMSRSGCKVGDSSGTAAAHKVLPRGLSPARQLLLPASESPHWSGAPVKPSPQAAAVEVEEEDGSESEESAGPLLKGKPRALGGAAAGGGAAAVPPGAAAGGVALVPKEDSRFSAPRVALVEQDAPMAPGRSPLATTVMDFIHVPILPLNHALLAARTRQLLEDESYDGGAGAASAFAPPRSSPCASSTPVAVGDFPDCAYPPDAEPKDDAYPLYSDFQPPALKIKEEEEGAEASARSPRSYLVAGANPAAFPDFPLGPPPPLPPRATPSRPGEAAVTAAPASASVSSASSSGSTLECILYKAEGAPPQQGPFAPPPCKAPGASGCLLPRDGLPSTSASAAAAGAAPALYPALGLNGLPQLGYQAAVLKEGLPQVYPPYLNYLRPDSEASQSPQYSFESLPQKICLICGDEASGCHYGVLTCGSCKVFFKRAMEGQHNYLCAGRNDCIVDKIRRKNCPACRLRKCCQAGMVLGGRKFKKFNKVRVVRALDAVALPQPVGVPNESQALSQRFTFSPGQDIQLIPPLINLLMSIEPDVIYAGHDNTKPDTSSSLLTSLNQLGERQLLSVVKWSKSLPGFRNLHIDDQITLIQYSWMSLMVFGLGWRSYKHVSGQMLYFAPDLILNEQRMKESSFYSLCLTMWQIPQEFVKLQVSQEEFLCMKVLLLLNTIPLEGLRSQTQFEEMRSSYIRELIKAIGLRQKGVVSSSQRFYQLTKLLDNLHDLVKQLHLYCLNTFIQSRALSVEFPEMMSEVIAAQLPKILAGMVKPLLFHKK

On to `C=CC(C)(O)CCC=C(C)C` (stereo not drawn), for which the Potency result in assay [1], in assay [2], in assay [3], in [4], in assay [5] and in assay [6] was “inactive” throughout. The Potency entry in assay [8] and in assay [9] was “inactive” each time. Besides, the compound was called inactive in [7].
As to `CCCCCC1C(=O)CCC1CC(=O)OC` (stereo not drawn), the Potency entry in [1], in assay [2], in assay [3], in [4], in assay [5] and in [6] was “inactive” in each case. Also, the Potency entry in assay [8] and in [9] was “inactive” in each case. The outcome in assay [7] was inactive.
`CCCCCCC(C)O` (stereo not drawn): the Potency result in [1], in assay [2], in [3], in [5], in [6] and in [8] was “inactive” each time. Besides, the Potency entry in [9] is “inactive”. Besides, the call in assay [7] was inactive.
`c1ccc2c(c1)[nH]c1ccccc12`: the Potency result in [1], in [3], in assay [4], in [5], in [6] and in assay [8] was “inactive” in each case. In [9], the Potency result is “inactive”. For the same compound, the Potency in assay [2] was 26.8 µM (active). Moreover, the compound was classed as inactive in [7].
Consider `Cc1ccc(N)c([N+](=O)[O-])c1`, for which the Potency entry in assay [1], in [3], in [5], in assay [6], in assay [8] and in assay [9] was “inactive” each time. For the same compound, the compound was called inactive in [7].
Consider `CC(=O)Oc1ccc(C(c2ccc(OC(C)=O)cc2)c2ccccn2)cc1`, for which the Potency entry in [1], in assay [2], in [3], in assay [4], in [5] and in assay [6] was “inactive” throughout. The Potency entry in [8] and in [9] was “inactive” each time.
Regarding `CC/C(=C(/CC)c1ccc(O)cc1)c1ccc(O)cc1`, the Potency result in [1], in assay [4], in assay [5], in [6], in assay [8] and in assay [9] was “inactive” each time. The Potency was 12.2 µM (active) in assay [2] and 60.6 µM (active) in assay [3]. In assay [7], the outcome was inactive.
Take `NC[C@H](O)c1ccc(O)c(O)c1`: the Potency entry in assay [1], in [2], in [3], in assay [5] and in [6] was “inactive” each time. Moreover, in assay [7], the call was inactive.
For `C1CN(SSN2CCOCC2)CCO1`, the Potency entry in assay [1], in assay [2], in assay [3], in [4], in [6] and in assay [8] was “inactive” throughout. For the same compound, the Potency result in [9] is “inactive”.
Take `CCO[Si](CCCNC(N)=O)(OCC)OCC`: the Potency entry in assay [1], in [2], in [3], in assay [4], in [5] and in assay [6] was “inactive” each time. Moreover, the call in assay [7] was inactive.
`NCCOCCO`: the Potency entry in assay [1], in [2], in assay [3], in assay [4], in [5] and in [6] was “inactive” throughout. Moreover, the Potency entry in assay [8] and in assay [9] was “inactive” throughout. Moreover, in assay [7], the outcome was inactive.
Consider `Nc1ccc2c(O)cc(S(=O)(=O)O)cc2c1`, for which the Potency entry in assay [1], in [5], in assay [6], in assay [8] and in [9] was “inactive” each time. Besides, in assay [4], the Potency result was “inactive and 9.69 µM (active)”. The result in [7] was inactive.
In the case of `CCCOCCO`, the Potency entry in assay [1], in assay [2], in [3], in assay [4], in assay [5] and in assay [6] was “inactive” in each case. Further, the Potency result in [8] and in assay [9] was “inactive” throughout. Also, the compound was called inactive in assay [7].
On to `CN(C)C`, for which the Potency result in assay [1], in assay [2], in assay [3], in assay [5] and in [6] was “inactive” throughout. Besides, the call in [7] was inactive.
Consider `CC1(C)O[C@@H]2C[C@H]3[C@@H]4C[C@H](F)C5=CC(=O)C=C[C@]5(C)[C@@]4(F)[C@@H](O)C[C@]3(C)[C@]2(C(=O)CO)O1`, for which the Potency result in [2], in assay [3], in assay [5], in assay [6], in assay [8] and in [9] was “inactive” each time. Besides, the compound was called inactive in assay [7].
Regarding `Cc1ccc([N+](=O)[O-])c(C)c1`, the Potency result in assay [1], in [2], in assay [5], in assay [6], in assay [8] and in assay [9] was “inactive” each time. For the same compound, in assay [4], the Potency was 19.3 µM (active) and inactive. The compound was called inactive in assay [7].
As for `c1ccc2c(c1)ccc1ncccc12`, the Potency entry in [1], in [3], in [5], in [6], in assay [8] and in [9] was “inactive” each time. Also, the compound was called inactive in assay [7].
Consider `Cc1ccc(C(C)(C)C)cc1`, for which the Potency result in assay [1], in assay [2], in assay [3], in assay [5], in [6] and in assay [8] was “inactive” throughout. The Potency entry in assay [9] is “inactive”. In addition, the result in assay [7] was inactive.
For `Oc1ccc(C(c2ccc(O)cc2)C(Cl)(Cl)Cl)cc1`, the Potency in [2] is 12.1 µM (active). For the same compound, the Potency result in assay [4], in assay [5], in [6], in [8] and in [9] was “inactive” each time. Also, the outcome in assay [7] was inactive.
Turning to `CCCCCCCCCCCCCO`, the Potency result in assay [1], in assay [2], in assay [3], in assay [4], in assay [5] and in [6] was “inactive” each time. The Potency entry in [8] and in [9] was “inactive” each time. Also, the call in [7] was inactive.
Take `CCCCCCCCCCCCO`: the Potency entry in assay [1], in assay [2], in [3], in assay [5], in assay [6] and in assay [8] was “inactive” throughout. In assay [9], the Potency result was “inactive”. Also, the result in assay [7] was inactive.
Turning to `CN(Cc1cnc2nc(N)nc(N)c2n1)c1ccc(C(=O)N[C@@H](CCC(=O)O)C(=O)O)cc1`, the Potency entry in assay [1] and in assay [3] was “inactive” throughout. Also, in assay [2], the Potency is 0.133 µM (active). Besides, the call in assay [7] was inactive.
As for `C=CN1CCCC1=O`, the Potency entry in assay [1], in assay [2], in assay [3], in assay [4], in assay [5] and in [6] was “inactive” in each case. The Potency entry in [8] and in [9] was “inactive” throughout. In addition, the compound was classed as inactive in assay [7].
As to `CN(C)/N=N/c1nc[nH]c1C(N)=O`, the Potency result in assay [1], in assay [2], in [3], in assay [5], in assay [6] and in [8] was “inactive” throughout. Also, in assay [9], the Potency entry was “inactive”. Moreover, in [7], the compound was called inactive.
`CCCCCC=O`: the Potency result in assay [1], in assay [2], in assay [3], in [5], in assay [6] and in assay [8] was “inactive” each time. In addition, the Potency entry in assay [9] was “inactive”. Moreover, in assay [7], the result was inactive.
Consider `Nc1cc(Cl)c(N)c(Cl)c1`, for which the Potency entry in [1], in assay [2], in assay [3], in assay [4], in [5] and in [6] was “inactive” each time. The Potency entry in [8] and in [9] was “inactive” in each case. In addition, the result in assay [7] was inactive.
In the case of `C=C1C[C@H]2[C@@H]3C=C(C)C4=CC(=O)CC[C@]4(C)[C@H]3CC[C@]2(C)[C@@]1(OC(C)=O)C(C)=O`, the Potency entry in [2], in assay [5], in assay [6], in assay [8] and in [9] was “inactive” throughout. In addition, the call in [7] was inactive.
For the compound `O=C(O)c1ccc(O)cc1`, the Potency result in [1], in assay [2], in assay [3], in [5], in [6] and in assay [8] was “inactive” in each case. Besides, the Potency entry in assay [9] is “inactive”. The result in [7] was inactive.
With `C/C=C/C(=O)N(CC)c1ccccc1C`, the Potency entry in [1], in assay [2], in [3], in assay [5], in assay [6] and in assay [8] was “inactive” throughout. Moreover, the Potency entry in [9] was “inactive”. In assay [7], the call was inactive.
As for `COC(=O)C(C)Oc1ccc(Oc2ncc(C(F)(F)F)cc2Cl)cc1` (stereo not drawn), the Potency entry in assay [1], in [2], in assay [3], in [4], in [5] and in assay [6] was “inactive” throughout. The Potency result in assay [8] and in assay [9] was “inactive” in each case. In addition, the compound was called inactive in assay [7].
